# According to PubChem BioAssay (NCATS):
# Results filed as inconclusive are left out. A number with no mark means an inactive call. Active and inactive are the calls of the source. Calls follow the shape of the dose curve; as a rule, active = well fitted inhibition curve with a large enough effect; inconclusive = small, poorly fitted or top-dose-only effect; inactive = flat fitted curve, though single readings scatter.
# Legend:
# CRL-7250 = normal cell line; assay: Cytotoxic Profiling of Annotated Libraries Using Quantitative High-Throughput Screening (AID 1296008); settings: Five cell lines viability, CellTiter-Glo ATP luminescence, 48-72 h; max response: stronger effect = lower value; as to max response: % is scaled to controls: 0 for no effect and ±100 for the full control effect
# How it was run: (§1)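 Compounds were pin-transferred onto cells and incubated 48 or 72 hr at 37 degree Celsius, 95% humidity. CellTiter-Glo was added, plates sat 10 min at room temperature, then ATP-coupled luminescence was imaged as the viability read-out.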
# KB-3-1 = assay: as above; settings: Five cell lines viability, CellTiter-Glo ATP luminescence, 48-72 h; max response: stronger effect = lower value
# How it was run: as §1
# NIH3T3 = assay: as above; settings: Five cell lines viability, CellTiter-Glo ATP luminescence, 48-72 h; max response: stronger effect = lower value
# How it was run: as §1
# HEK293T = assay: qHTS assay to identify novel small-molecules to repurpose for Merkel cell carcinoma treatment (AID 1296009); settings: MCC and control cell lines, CellTiter-Glo viability, 72 h
# How it was run: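 Cells exposed to NPC (8-point) and MIPE (11-point) compound dilutions for 72 hr at 37 degree celsius; viability read by CellTiter-Glo luminescence, normalized to no-cell and DMSO in-plate controls.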
# HEK293 = assay: Cytotoxic Profiling of Annotated Libraries Using Quantitative High-Throughput Screening (AID 1296008); settings: Five cell lines viability, CellTiter-Glo ATP luminescence, 48-72 h; max response: stronger effect = lower value; as to max response: % is scaled to controls: 0 for no effect and ±100 for the full control effect
# How it was run: as §1
# HaCat = assay: as above; settings: Five cell lines viability, CellTiter-Glo ATP luminescence, 48-72 h; max response: stronger effect = lower value
# How it was run: as §1
# Also: nearly all actives have a fitted effect of over 60% in size.
# Potency is read from the fitted curve at half-maximal effect.
compound,measurement,setting,value
CNc1nc(Nc2ccc(C(=O)N3CCOCC3)cc2OC)nc2[nH]cc(Cl)c12,max response,CRL-7250,1.38%
same,Potency,KB-3-1,10300 nM (active)
Clc1cccc(COc2cncc(N3CCNCC3)n2)c1,outcome,CRL-7250,inactive
same,max response,KB-3-1,-0.792%
same,max response,NIH3T3,-5.94%
Fc1ccc(N2CCCCC2)c(NC(=S)c2ccncc2)c1,max response,CRL-7250,3.95%
same,max response,KB-3-1,-9.62%
same,max response,NIH3T3,-6.72%
CCOc1cn(-c2ccc(F)cc2C)nc1C(=O)Nc1ccc(Oc2ccnc3cc(OC)c(OC)cc23)c(F)c1,max response,CRL-7250,-25.1%
same,max response,KB-3-1,5.26%
same,Potency,NIH3T3,5800 nM (active)
CC(C)c1cc(-c2ccc(F)c3ccccc23)nc(N)n1,max response,CRL-7250,2.23%
same,max response,KB-3-1,-2.32%
same,outcome,NIH3T3,inactive
C/C=C(/C)C(=O)O[C@@H]1C[C@@H](OC(=O)CC(C)C)C2(C)C3C(=O)C=C(C)C2C3C1(C)C (stereo partly drawn),max response,CRL-7250,0.438%
same,max response,KB-3-1,5.54%
same,max response,NIH3T3,-2.22%
CO[C@@H]1CC(OC2CCC3(C)C(CCC45CCC(C6=CC(=O)OC6)C(C)(CCC43)C5=O)C2)O[C@H](C)[C@@H]1O[C@@H]1O[C@H](CO[C@@H]2O[C@H](CO)[C@@H](O)[C@H](O)[C@H]2O)[C@@H](O)[C@H](O)[C@H]1O (stereo partly drawn),Potency,CRL-7250,2460 nM (active)
same,Potency,KB-3-1,3480 nM (active)
same,max response,NIH3T3,-1.96%
C=C(C(=O)OC[C@H]1O[C@@H](OC(=O)/C=C/c2ccccc2)[C@H](O)[C@@H](O)[C@@H]1O)C(O)CO (stereo partly drawn),max response,CRL-7250,-9.26%
same,max response,KB-3-1,-8.71%
same,max response,NIH3T3,1.83%
CC1=CC2/C=C(\C)CCC3OC(C)(C)OC3CCC(=O)C23C(=O)NC(CC(C)C)C3C1C (stereo not drawn),max response,CRL-7250,4.29%
same,max response,KB-3-1,3.72%
same,max response,NIH3T3,-3.16%
Cn1ccc(NC(=O)c2cc(Oc3ccc(C(=O)N4CCC4)c(F)c3)c3c(c2)OC(C)(C)C3)n1,max response,CRL-7250,3.93%
same,max response,KB-3-1,1.91%
same,max response,NIH3T3,4.11%
CC(=O)O[C@H]1[C@H](O)C[C@@]2(C)C(CC[C@]3(C)C2CC=C2C4CC(C)(C)CC[C@]4(C(=O)O)CC[C@]23C)C1(C)C (stereo partly drawn),max response,CRL-7250,-14.7%
same,max response,KB-3-1,-19.6%
same,max response,NIH3T3,-15.2%
COc1cccc(NCCC2(c3ccccc3)CC(C)(C)OC(C)(C)C2)c1,max response,CRL-7250,-3.59%
same,max response,KB-3-1,-14.2%
same,max response,NIH3T3,-25%
Cc1c(C(=O)Nc2ccc(N3CCC(N4CCOCC4)CC3)c(C#N)c2)cnn1-c1ccc(Cl)cc1,Potency,CRL-7250,1160 nM (active)
same,Potency,KB-3-1,1460 nM (active)
same,Potency,NIH3T3,366 nM (active)
CC(=O)O[C@@]12CO[C@@H]1C[C@H](O)[C@@]1(C)C(=O)[C@H](O)C3=C(C)[C@@H](OC(=O)[C@H](O)[C@@H](NC(=O)OC(C)(C)C)c4ccccc4)C[C@@](O)([C@@H](OC(=O)c4ccccc4)C12)C3(C)C (stereo partly drawn),Potency,CRL-7250,5 nM (active)
same,Potency,KB-3-1,3.6 nM (active)
same,Potency,NIH3T3,22.4 nM (active)
C/C=C/C=C/C=C/C(=O)O[C@@H]1C=C2COC(=O)[C@]2(O)[C@@]2(C)CCCC(C)(C)[C@H]12,max response,CRL-7250,-25.9%
same,max response,KB-3-1,-0.753%
same,max response,NIH3T3,-4.92%
COc1ccc2nc3n[nH]c(C)c3c(NCCOCCO)c2c1,max response,CRL-7250,4.22%
same,max response,KB-3-1,2.11%
same,max response,NIH3T3,2.85%
CCCSc1nc(N[C@@H]2C[C@H]2c2ccc(F)c(F)c2)c2nnn([C@@H]3C[C@H](OCCO)[C@@H](O)[C@H]3O)c2n1,outcome,CRL-7250,inactive
same,max response,KB-3-1,-26.6%
same,max response,NIH3T3,-24.3%
C=C(C)C1CC(O)C(C)C12CC(O)C1(C)OC1C2O (stereo not drawn),Potency,CRL-7250,2590 nM (active)
same,Potency,KB-3-1,3660 nM (active)
same,max response,NIH3T3,-26.2%
O=C(NCCN1CCC(n2c(=O)[nH]c3ccccc32)CC1)c1cc2cc(F)ccc2[nH]1,max response,CRL-7250,4.31%
same,max response,KB-3-1,1.32%
same,outcome,NIH3T3,inactive
CCN1CCC[C@@H]1CNC(=O)c1ccc2c(c1)NC(=O)c1cccc(C)c1S2,max response,CRL-7250,2.08%
same,outcome,KB-3-1,inactive
same,outcome,NIH3T3,inactive
O=C(Nc1ccccc1Br)NC1CCN(c2ccc(C(F)(F)F)cn2)C1 (stereo not drawn),outcome,CRL-7250,inactive
same,max response,KB-3-1,-16.5%
same,max response,NIH3T3,-7.45%
COc1ccc(S(=O)(=O)N2CCC[C@H]2C(=O)Nc2cc(C)cc(C)c2)cc1,max response,CRL-7250,2.15%
same,outcome,KB-3-1,inactive
same,max response,NIH3T3,0.512%
CNc1cccc(CCOc2ccc3c(c2)CN(CC(F)(F)F)C(=O)[C@H](CC(=O)O)C3)n1,Potency,CRL-7250,82 nM (active)
same,max response,KB-3-1,-2.45%
same,Potency,NIH3T3,116 nM (active)
O=C(Cc1c(F)cccc1F)Nc1cc(OCc2ccc(Cl)cc2)ccn1,max response,CRL-7250,3.56%
same,outcome,KB-3-1,inactive
same,max response,NIH3T3,-10.7%
O=C(CNC(=O)c1cccc(C(F)(F)F)c1)N[C@@H]1CCN(Cc2ccc(Cl)cc2)C1,max response,CRL-7250,-11.8%
same,max response,KB-3-1,-17%
same,max response,NIH3T3,-1.44%
CC1(C)SCCN(S(=O)(=O)c2ccc(Oc3ccncc3)cc2)[C@H]1C(=O)NO,max response,CRL-7250,-1.93%
same,max response,KB-3-1,-10.1%
same,max response,NIH3T3,2.44%
CN(CC1COCCO1)S(=O)(=O)Nc1ccc2ccc3ncc(-c4cnn(C)c4)cc3c(=O)c2c1 (stereo not drawn),Potency,HEK293T,6510 nM (active)
CC(=O)C1(C)CCC2C3C=C(C)C4=CC(=O)CCC4(C)C3CCC21C (stereo not drawn),Potency,HEK293,10300 nM (active)
same,max response,HaCat,-54.8%
same,max response,NIH3T3,-16.2%
O=S(=O)(NCc1cccc2ccccc12)c1cc(Cl)c(Oc2cccc(N3CCNCC3)c2)s1,Potency,HEK293,10300 nM (active)
same,Potency,NIH3T3,14600 nM (active)
